# In publication PMC5700166:
# Target: T1, GST-Dm-Relish (Drosophila melanogaster, UniProt Q94527 99-473)
# T1 sequence: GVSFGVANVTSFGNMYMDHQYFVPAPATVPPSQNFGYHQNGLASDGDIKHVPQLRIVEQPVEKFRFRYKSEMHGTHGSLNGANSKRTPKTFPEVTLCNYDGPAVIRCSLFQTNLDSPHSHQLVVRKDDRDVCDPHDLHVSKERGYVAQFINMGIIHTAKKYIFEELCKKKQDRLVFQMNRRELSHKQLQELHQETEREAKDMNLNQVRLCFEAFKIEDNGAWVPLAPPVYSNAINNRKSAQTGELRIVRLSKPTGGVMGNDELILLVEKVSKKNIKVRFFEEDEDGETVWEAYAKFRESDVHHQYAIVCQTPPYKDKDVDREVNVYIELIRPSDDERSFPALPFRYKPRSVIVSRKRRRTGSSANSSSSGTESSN
# Assay: protein-binding microarray (PBM); PBM: ~300 nM protein, 6 mM HEPES pH 7.8, 80 mM KCl, 0.5 mM EDTA, 0.5 mM EGTA, 6% glycerol, 35 ng/ul poly-dIdC, 1% milk, 1 h, room temperature; Ap Aiptasia and Nv Nematostella (sea anemones) / Co Capsaspora / Aq Amphimedon (sponge) / Dm Drosophila / Hu human; RHD is the Rel homology domain; high values mean tight binding
# Conditions: dsDNA, one strand shown
row,Sequence,binding signal
1,CCGATTAACATCACGGAAACTCCTGATGTTAATCGGGTCTTGATTCGCTTGACGCTGCTG,1.23 z-score
2,CCGATTAACATCAAGGATTTTCCTGATGTTAATCGGGTCTTGATTCGCTTGACGCTGCTG,1.44 z-score
3,CCGATTAACATCAAAAATTTCCTTGATGTTAATCGGGTCTTGATTCGCTTGACGCTGCTG,1.94 z-score
4,CCGATTAACATCAAAAAAAGTACTGATGTTAATCGGGTCTTGATTCGCTTGACGCTGCTG,7.01 z-score
5,CCGATTAACATCAGGAAACTCCATGATGTTAATCGGGTCTTGATTCGCTTGACGCTGCTG,1.62 z-score

# Target: T2, GST-Aq-NF-kB (Amphimedon queenslandica, UniProt A9Y5G7 2-389)
# T2 sequence: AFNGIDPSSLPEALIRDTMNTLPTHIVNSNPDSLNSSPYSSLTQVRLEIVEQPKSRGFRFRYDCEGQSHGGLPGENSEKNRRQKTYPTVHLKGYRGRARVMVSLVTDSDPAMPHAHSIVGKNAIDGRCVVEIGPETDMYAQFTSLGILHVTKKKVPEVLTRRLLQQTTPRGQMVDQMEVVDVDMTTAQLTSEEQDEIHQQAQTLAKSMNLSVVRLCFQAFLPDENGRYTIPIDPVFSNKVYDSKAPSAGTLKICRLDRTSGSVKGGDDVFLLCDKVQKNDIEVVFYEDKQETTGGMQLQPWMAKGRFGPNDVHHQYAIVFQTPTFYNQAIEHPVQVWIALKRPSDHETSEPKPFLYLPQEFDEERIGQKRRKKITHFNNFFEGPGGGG
# Assay: as above
# Conditions: dsDNA, one strand shown
row,Sequence,binding signal
1,CCGATTAACATCAGGAATTTCTATGATGTTAATCGGGTCTTGATTCGCTTGACGCTGCTG,1.23 z-score
2,CCGATTAACATCAGAAATTTTCCTGATGTTAATCGGGTCTTGATTCGCTTGACGCTGCTG,1.31 z-score
3,CCGATTAACATCAGGGCAAGTACTGATGTTAATCGGGTCTTGATTCGCTTGACGCTGCTG,2.28 z-score
4,CCGATTAACATCACCGGATTTCCTGATGTTAATCGGGTCTTGATTCGCTTGACGCTGCTG,1.54 z-score
5,CCGATTAACATCAAGGAATTCCGTGATGTTAATCGGGTCTTGATTCGCTTGACGCTGCTG,1.75 z-score
6,CCGATTAACATCAAGGAATTCCATGATGTTAATCGGGTCTTGATTCGCTTGACGCTGCTG,1.54 z-score
7,CCGATTAACATCAGAAAATTCCATGATGTTAATCGGGTCTTGATTCGCTTGACGCTGCTG,1.51 z-score
8,CCGATTAACATCAGGAAAGTCCATGATGTTAATCGGGTCTTGATTCGCTTGACGCTGCTG,3.71 z-score
9,CCGATTAACATCAGAGGAATTCCTGATGTTAATCGGGTCTTGATTCGCTTGACGCTGCTG,2.12 z-score
10,CCGATTAACATCAGGAATTTCCATGATGTTAATCGGGTCTTGATTCGCTTGACGCTGCTG,3.89 z-score
11,CCGATTAACATCAAAAAATTCCATGATGTTAATCGGGTCTTGATTCGCTTGACGCTGCTG,1.71 z-score
12,CCGATTAACATCAAAAATTTTCCTGATGTTAATCGGGTCTTGATTCGCTTGACGCTGCTG,1.81 z-score
13,CCGATTAACATCAAAAAATTCCGTGATGTTAATCGGGTCTTGATTCGCTTGACGCTGCTG,2.61 z-score
14,CCGATTAACATCACGGAAATTTCTGATGTTAATCGGGTCTTGATTCGCTTGACGCTGCTG,2.5 z-score
15,CCGATTAACATCACGGAAAGTCCTGATGTTAATCGGGTCTTGATTCGCTTGACGCTGCTG,5.28 z-score
16,CCGATTAACATCAAAGGATTTCCTGATGTTAATCGGGTCTTGATTCGCTTGACGCTGCTG,1.01 z-score

row,Sequence,binding signal
1,CCGATTAACATCACGTGGTTTCCTGATGTTAATCGGGTCTTGATTCGCTTGACGCTGCTG,1.63 z-score
2,CCGATTAACATCAACAAAATTCCTGATGTTAATCGGGTCTTGATTCGCTTGACGCTGCTG,1.34 z-score
3,CCGATTAACATCAGGAGTTTCCATGATGTTAATCGGGTCTTGATTCGCTTGACGCTGCTG,2.43 z-score
4,CCGATTAACATCACGGAAAATCCTGATGTTAATCGGGTCTTGATTCGCTTGACGCTGCTG,3.9 z-score
5,CCGATTAACATCAAGGAAAGTACTGATGTTAATCGGGTCTTGATTCGCTTGACGCTGCTG,2.33 z-score
6,CCGATTAACATCAGAAATTTCCATGATGTTAATCGGGTCTTGATTCGCTTGACGCTGCTG,1.68 z-score
7,CCGATTAACATCACGGCCTTTCCTGATGTTAATCGGGTCTTGATTCGCTTGACGCTGCTG,1.82 z-score
8,CCGATTAACATCAGGAATTCCACTGATGTTAATCGGGTCTTGATTCGCTTGACGCTGCTG,1.57 z-score
9,CCGATTAACATCAAAAAACTTCCTGATGTTAATCGGGTCTTGATTCGCTTGACGCTGCTG,1.4 z-score
10,CCGATTAACATCAAAAAATTCCTTGATGTTAATCGGGTCTTGATTCGCTTGACGCTGCTG,2.21 z-score
11,CCGATTAACATCAGGTTTTTCCATGATGTTAATCGGGTCTTGATTCGCTTGACGCTGCTG,2.64 z-score
12,CCGATTAACATCATAAAATTCCATGATGTTAATCGGGTCTTGATTCGCTTGACGCTGCTG,1.26 z-score
13,CCGATTAACATCAAAAATTCCGTTGATGTTAATCGGGTCTTGATTCGCTTGACGCTGCTG,2.1 z-score
14,CCGATTAACATCAGGAAAATCCATGATGTTAATCGGGTCTTGATTCGCTTGACGCTGCTG,2.69 z-score
15,CCGATTAACATCAAGGAAAATCCTGATGTTAATCGGGTCTTGATTCGCTTGACGCTGCTG,3.1 z-score
16,CCGATTAACATCAAAAAAACTCCTGATGTTAATCGGGTCTTGATTCGCTTGACGCTGCTG,1.83 z-score
